From PubChem BioAssay
KB-V1 MDR tox – KB-V1 MDR subline cytotoxicity; KB-V1 MDR cells viability, CellTiter-Glo, 72 h; Potency, µM (series often up to 46.1 µM), most hits filed as cytotoxic; 400,000 tested, 3.4% active; AID 1347076; further: on the % scale 0 is the no-effect control and ±100 the full control effect; nearly all actives have a fitted effect of over 60% in size
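Cytotoxicity via CellTiter-Glo luminescence after 72 h compound exposure at 37 degrees C. Cells: drug-selected KB-V1 line, DMEM phenol-red free plus 10% FBS. Compounds tested at multiple concentrations; normalized data fitted to concentration-effect curves.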
MCF10A rerep – DNA re-replication induction in MCF 10a cells; MCF 10A DNA re-replication, Hoechst nuclear intensity, 48 h; Potency, µM (doses to about 46.1 µM), for inactives: at the top dose activity, positive = re-replication, actives largely listed as activators; 350,000 tested, 2.9% active; AID 624296; further: % of control where 0% means no effect; nearly all actives have a fitted effect of over 50% in size
HT1080 IDH1KD tx – toxicity to HT-1080 IDH1 knockdown cells (counter line); HT-1080 IDH1 knockdown viability, ATP luminescence, 48 h; Potency, µM (highest dose often 46.1 µM), without a hit: at the highest dose activity, negative = toxicity, hits mostly cytotoxic; 360,000 tested, 2% active; AID 686971;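 further: 0% = DMSO wells and -100% = cell-free medium wells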
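Using the IDH1-knockdown HT-1080 line run in the same batch and compound series as the NT line, viability after 48 h at 37 °C was determined by CellTiter-Glo luminescence and expressed as % activity.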
HT1080-NT tox – kills 2HG-producing HT-1080-NT fibrosarcoma cells; HT-1080-NT fibrosarcoma viability, CellTiter-Glo ATP luminescence, 48 h; Potency, µM (doses to about 46.1 µM), for the others: top-dose activity, negative = less viability, usual class: cytotoxic; 360,000 tested, 1.6% active;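 further: NT is the 2HG producing partner of a matched IDH1 knockdown line; 0% = DMSO-treated cells and -100% = media-only wells without cells; nearly all actives have a fitted effect of over 55% in size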
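HT-1080-NT; 750 cells/well; 5% FBS RPMI; 48 h compound, 37 degrees C; CellTiter-Glo luminescence; curve fitting and curve-class assignment.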
KB-3-1 tox – KB-3-1 parental cell cytotoxicity | KB-3-1 viability, CellTiter-Glo ATP luminescence, 72 h | Potency, µM (highest dose often 46.1 µM), hits mostly cytotoxic | 400,000 tested, 1.4% active | AID 1347075; further: on the % scale 0 is the no-effect control and ±100 the full control effect; nearly all actives have a fitted effect of over 60% in size
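Luminescent ATP read-out (CellTiter-Glo) measures survival of drug-naive KB-3-1 cells after 72 h compound exposure at 37 °C. Titration series was screened from lowest to highest concentration, with DMSO vehicle plates as background controls.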
SW480 rerep – induces DNA re-replication in SW480 colon adenocarcinoma cells; SW480 DNA re-replication, Hoechst DNA content imaging, 48 h; Potency, µM (series often up to 46.1 µM), for inactives: at the highest dose re-replication activation, actives largely listed as activators; AID 624297; 340,000 tested, 1.8% active; further: % of control where 0% means no effect; nearly all actives have a fitted effect of over 55% in size
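Treated cells incubate 48 hr (37 C, 5% CO2), are stained 40 min with Hoechst, and nuclear fluorescence is enumerated; a rise in nuclei with high DNA signal marks re-replication.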
* marks the source's active call; other numbers are inactive results; i = inactive; ? = inconclusive; / = not tested or not shown; ! = not confirmed by another sample; [ ] = another dose, or the depositor's remark. The list is not random: actives were taken first. Their share in the collection is about 8%. The call rests on the fitted dose curve; in most records, active means well fitted curve in the direction sought with a large enough effect; inconclusive means small, poorly fitted or top-dose-only effect, or another doubt; inactive means no such curve, though single readings can be large; an effect the other way counts as inactive or inconclusive. Potency means the concentration at half of the fitted maximal effect.

SMILES | KB-V1 MDR tox | MCF10A rerep | HT1080 IDH1KD tx | HT1080-NT tox | KB-3-1 tox | SW480 rerep
CCc1ccccc1NC(=O)CN(c1ccccc1OC)S(=O)(=O)c1ccc(C)cc1 | i | / | / | / | i | /
O=C(O)c1cc2c(N3CCC(Cc4ccccc4)CC3)ncnc2s1 | i | ? | -6.2% | -1.3% | i | 0.7%
Cc1cccc(C2=NN(c3ccc(Br)cc3)[C@@H](C(=O)N3CCOC3=O)[C@@H]2C)c1 | i | 5.17µM* | ? | ? | i | ?
N#C/C(=C/c1cn(Cc2ccc(F)cc2)c2ccccc12)C(=O)Nc1cccc(Cl)c1 | ? | / | / | / | i | /
COC(=O)CCSc1cc(NCCOC(C)=O)c([N+](=O)[O-])c2nonc12 | i | ? | ? | 20.6µM* | i | -7.0%
N#C/C(=C\c1ccc(N2CCOCC2)o1)c1ccccc1 | ? | 18.2% | 4.47µM* | ? | i | ?
CCOc1ccccc1NC(=O)C(C)N(c1ccccc1)S(C)(=O)=O (centres undefined) | i | / | / | / | i | /
COc1ccc(CNC(=O)Cn2ccc3cc(S(=O)(=O)N4CCCCC4)ccc32)cc1OC | i | / | / | / | i | /
CCC1CCCCN1Cc1cn2c(-c3ccc(Br)cc3)nnc2s1 (centres undefined) | i | / | / | / | i | /
NS(=O)(=O)c1ccc(N2N=C(c3ccccc3)CC2c2ccccc2Br)cc1 (centres undefined) | i | ? | -20.2% | ? | i | 11.6µM*
CC(=O)OCCNc1cc(Sc2nc3ccccc3[nH]2)c2nonc2c1[N+](=O)[O-] | i | ? | 18.4µM* | -37.0% | ? | ?
COc1ccc(CN2C(=O)c3ccccc3C2C(=O)NC2CCCC2)c(OC)c1 (centres undefined) | 3.66µM* | 2.7% | -3.4% | 8.9% | i | -0.2%
COCCNC(=O)CSc1nc(-c2ccc(F)cc2)[nH]c1-c1ccc(Cl)cc1 | i | / | / | / | i | /
COc1ccc(C2=NN(c3ccc(C(=O)O)cc3)C(c3ccc(OC)c(OC)c3)C2)cc1 (centres undefined) | i | 3.26µM* | -14.2% | -9.1% | ? | 18.4µM*
O=C(NCCc1ccc(Cl)cc1)c1c2c(nc3ccccc13)C(=O)N(C1CCCCC1)C2 | i | / | / | / | i | /
O=C(O)c1ccc(-c2nc(-c3ccccc3)c(-c3cccs3)[nH]2)cc1 | i | 0.8% | 9.7% | 10.0% | i | 0.0%
COc1cccc(-c2nc(SCC(=O)Nc3ccc4c(c3)OCCO4)c(-c3ccc(C)cc3)[nH]2)c1 | ? | / | / | / | 20.6µM* | /
CCOc1nc(NC(=O)NS(=O)(=O)Oc2cccc(Cl)c2)nc(-c2ccccc2)n1 | i | 6.7% | 20.0% | 0.7% | 0.0016µM*! | 1.7%
COc1ccc(S(=O)(=O)N(C)CC(=O)Nc2ccc3c(c2)OCO3)cc1 | i | -1.8% | -0.9% | -4.9% | i | 8.8%
CCS(=O)(=O)c1ncc(Cl)c(C(=O)Nc2ccccc2)n1 | i | / | / | / | ? | /
Nc1cccc2[nH]cnc12 | i | / | / | / | i | /
O=c1cc(C(F)(F)F)[nH]c2ccccc12 | i | 1.5% | -25.6% | ? | i | -14.8%
COc1cc(/C=C/C(=O)N2CCOCC2)ccc1OCc1ccccc1 | i | 42.7% | -10.4% | -3.7% | ? | -4.4%
Cc1nn(-c2nnc(NCc3ccccc3)nn2)c(C)c1Br | 20.6µM* | 14.7% | 10.6% | -1.7% | 8.2µM* | 110.8%
Cc1ccc2nc(N3CCN(CCO)CC3)nc(-c3ccccc3)c2c1 | i | 3.66µM* | -22.5% | -29.2% | i | 11.6µM*
SMILES | KB-V1 MDR tox | MCF10A rerep | HT1080 IDH1KD tx | HT1080-NT tox | KB-3-1 tox | SW480 rerep
Cc1ccc(C(=O)Nc2ccccc2C(=O)NCc2cccnc2)cc1 | i | 14.9% | -14.1% | -0.4% | i | 11.6%
CCC(=O)NC(c1cc(Cl)c2cccnc2c1O)C1CC1 (centres undefined) | ? | 8.3% | / | / | ? | 17.0%[9.22 µM]
O=C(CNC(=O)c1ccccc1)N/N=C/c1ccc([N+](=O)[O-])o1 | i | -0.7% | ? | -26.4% | i | ?
Cc1ccc(S(=O)(=O)CCc2nc3ccccc3n2CCC#N)cc1 | ? | 18.4µM* | ? | -24.9% | ? | ?
O=C(CBr)c1ccc(Oc2ccc(C(=O)C[n+]3ccccc3Cl)cc2)cc1 | i | / | / | / | i | /
C=CCc1cccc(/C=N/NC(=O)C(C)Nc2ccc(C)cc2)c1O (centres undefined) | 20.6µM* | ? | ? | -23.5% | ? | 16.4µM*
CC(=O)Nc1cccc(NC(=O)c2c(-c3ccccc3Cl)noc2C)c1 | 16.4µM* | ? | -12.0% | -6.9% | i | -0.3%
N#Cc1nc(-c2cccc3ccccc23)oc1N1CCCCC1 | i | 8.9% | 5.5% | 1.1% | i | ?
CC(NC(=O)c1ccc(Br)cc1)c1ccccc1 (centres undefined) | i | ? | 23.1% | 14.1% | i | -701.1%
COc1ccc(C(=O)Nc2cc(S(=O)(=O)c3ccc(Cl)cc3)c(O)c(C)c2C)cc1 | i | / | / | / | i | /
Cc1ccccc1CSc1nnc(-c2cccs2)n1Cc1ccco1 | 5.8µM* | ? | -0.5% | -0.4% | i | -0.7%
O=C(OC(C(=O)Nc1ccc(Cl)cc1C(F)(F)F)c1ccccc1)c1c(Cl)cccc1Cl (centres undefined) | i | 5.8µM* | -16.3% | -7.5% | ? | 2.8%
CCc1nc(N(CC)CC)c2oc3ccccc3c2n1 | i | 15.8% | -15.4% | -21.0% | i | 1.0%
COc1cc(C2Nc3ccc4ncccc4c3C3=C2C(=O)CCC3)cc(OC)c1O (centres undefined) | i | ? | 8.2µM* | 16.4µM* | ? | ?
O=C(NCC(c1cccs1)N1CCOCC1)c1cc(F)cc(F)c1 (centres undefined) | ? | / | 5.8µM* | 7.31µM* | ? | /
C=CCc1cccc(/C=N/NC(=O)C(=O)Nc2ccc(C)cc2)c1O | i | 2.0% | -17.4% | -9.9% | i | 3.8%
